Laboratory results: PubChem BioAssay
Calls of active or inactive are those of the source. Unless noted, the rule behind the calls is not given here.

Experiments:
[1] = HepG2 liver cancer cell viability effects, profiling panel, resazurin fluorescence, 24 h, PK04 Diversity Set (AID 1172); settings: higher = more signal
[2] = basal S. cerevisiae growth modulation, no modifier, primary screen, OD600, strain BY4716, 24 h, basal condition (AID 1173); settings: OD600, 24 h, higher = more signal, called active from +8 up or from −8 down
[3] = MM1S myeloma cell viability, profiling panel, resazurin fluorescence, basal, 24 h, PK04 Diversity Set (AID 1174); settings: higher = more signal, called active from +8 up or from −8 down;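 note: MM1S multiple myeloma cell line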
[4] = biological target: Dihydroorotate dehydrogenase (quinone), mitochondrial (Plasmodium falciparum (isolate 3D7)) (UniProt Q08210); test: PfDHODH enzyme inhibitors, primary screen, biochemical, C-terminal His tag, absorbance 600 nm (AID 1175); settings: DCIP absorbance 600 nm, higher = more signal, called active from +8 up or from −8 down;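 note: recombinant parasite enzyme with a five histidine tag at its C terminus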
Dihydroorotate dehydrogenase (quinone), mitochondrial (Plasmodium falciparum (isolate 3D7)), sequence (Q08210 whole entry, looked up): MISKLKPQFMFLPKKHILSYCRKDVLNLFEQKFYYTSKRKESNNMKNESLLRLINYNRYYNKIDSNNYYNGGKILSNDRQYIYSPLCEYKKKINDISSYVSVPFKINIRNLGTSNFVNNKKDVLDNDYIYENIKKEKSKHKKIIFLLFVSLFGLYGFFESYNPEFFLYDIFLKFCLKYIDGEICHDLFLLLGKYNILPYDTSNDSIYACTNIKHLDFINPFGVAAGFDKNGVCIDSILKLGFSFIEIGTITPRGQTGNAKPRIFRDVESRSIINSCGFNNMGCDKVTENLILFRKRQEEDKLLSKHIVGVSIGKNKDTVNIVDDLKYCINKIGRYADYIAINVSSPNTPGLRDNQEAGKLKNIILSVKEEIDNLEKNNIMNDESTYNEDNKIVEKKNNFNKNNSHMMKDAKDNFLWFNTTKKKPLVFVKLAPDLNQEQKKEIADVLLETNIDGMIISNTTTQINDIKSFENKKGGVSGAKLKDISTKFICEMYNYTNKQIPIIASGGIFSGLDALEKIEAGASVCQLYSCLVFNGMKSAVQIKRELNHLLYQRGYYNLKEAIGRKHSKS

[5] = P. aeruginosa biofilm formation inhibitors, primary screen, strain PAO1, LB-PBS medium, absorbance 600 nm (AID 1176); settings: P. aeruginosa PAO1 growth/biofilm, A600, 12 h; higher = more signal
[6] = S. cerevisiae RM11-1a growth modifiers, primary screen, strain RM11-1a, OD600, basal, 24 h (AID 1177); settings: OD600, 24 h, higher = more signal, called active from +8 up or from −8 down;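 note: cultures grown under basal conditions with no added stressor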
[7] = E. coli acrAB mutant growth effects, primary screen, E. coli filamentation inducers, strain DRC39, OD650, 24 h (AID 1178); settings: higher = more signal, called active from +8 up or from −8 down;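 note: growth measured as culture turbidity by optical density at 650 nm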
[8] = E. coli acrAB mutant growth effects, primary screen, E. coli filamentation inducers, strain DRC39, OD650, 48 h (AID 1179);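 note: screen aims at cell division blockers that make cells filament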; settings: E. coli DRC39 delta-acrAB growth, higher = more signal, called active from +8 up or from −8 down
[9] = RPMI8226 myeloma cell viability, profiling panel, resazurin fluorescence, basal, 24 h, PK04 Diversity Set (AID 1180); settings: higher = more signal;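 note: RPMI8826 multiple myeloma cell line at 5000 cells per well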
[10] = biological target: E3 ubiquitin-protein ligase XIAP (Homo sapiens) (UniProt P98170); test: XIAP binders, primary screen, biophysical, small-molecule microarray, fluorescence 635 nm (AID 1181); settings: small-molecule microarray binding, higher = more signal;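 note: score merges 667 nm emission and signal to noise over triplicate slides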
E3 ubiquitin-protein ligase XIAP (Homo sapiens), sequence (P98170 whole entry, looked up): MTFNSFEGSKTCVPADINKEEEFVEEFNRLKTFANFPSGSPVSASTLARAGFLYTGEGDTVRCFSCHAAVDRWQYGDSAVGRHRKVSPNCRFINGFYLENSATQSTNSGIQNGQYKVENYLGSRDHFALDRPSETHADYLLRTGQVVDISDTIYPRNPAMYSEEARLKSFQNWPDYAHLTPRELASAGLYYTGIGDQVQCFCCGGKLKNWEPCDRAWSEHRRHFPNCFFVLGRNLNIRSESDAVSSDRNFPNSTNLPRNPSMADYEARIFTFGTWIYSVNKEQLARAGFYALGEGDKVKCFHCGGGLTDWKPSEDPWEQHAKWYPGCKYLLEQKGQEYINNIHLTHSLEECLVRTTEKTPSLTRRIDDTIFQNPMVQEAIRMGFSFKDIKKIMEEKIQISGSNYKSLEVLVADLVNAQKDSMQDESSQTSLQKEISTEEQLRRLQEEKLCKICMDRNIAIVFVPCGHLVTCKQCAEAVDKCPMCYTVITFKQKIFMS

[11] = test system: XIP peptide (Xip251-270) binding; test: small-molecule binders of XIP peptide, primary screen, biochemical, small-molecule microarray, fluorescence 635/667 nm, 0.1 µg/mL protein (AID 1182); settings: fluorescent protein binding, 635 nm, higher = more signal, called active from +8 up or from −8 down
XIP peptide (Xip251-270) = test: small-molecule binders of XIP peptide, primary screen, biochemical, small-molecule microarray, fluorescence 635/667 nm, 0.5 µg/mL protein (AID 1183); settings: small-molecule microarray binding, fluorescence 635 nm; higher = more signal
[12] = Plasmodium falciparum growth inhibition, primary screen, strain 3D7, DAPI fluorescence, 100 nL (AID 1184);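 note: parasites grown inside human red blood cells in medium with human serum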; settings: P. falciparum 3D7 growth, 3 d, higher = more signal
[13] = biological target: Homeobox protein Hox-A13 (Mus musculus) (UniProt Q62424); test: inhibitors of HoxA13-DNA binding, primary screen, biochemical, fluorescence polarization, labeled oligonucleotide (AID 1185); settings: 15 min, higher = more signal, called active from +8 up or from −8 down
Homeobox protein Hox-A13 (Mus musculus), sequence (Q62424 whole entry, looked up): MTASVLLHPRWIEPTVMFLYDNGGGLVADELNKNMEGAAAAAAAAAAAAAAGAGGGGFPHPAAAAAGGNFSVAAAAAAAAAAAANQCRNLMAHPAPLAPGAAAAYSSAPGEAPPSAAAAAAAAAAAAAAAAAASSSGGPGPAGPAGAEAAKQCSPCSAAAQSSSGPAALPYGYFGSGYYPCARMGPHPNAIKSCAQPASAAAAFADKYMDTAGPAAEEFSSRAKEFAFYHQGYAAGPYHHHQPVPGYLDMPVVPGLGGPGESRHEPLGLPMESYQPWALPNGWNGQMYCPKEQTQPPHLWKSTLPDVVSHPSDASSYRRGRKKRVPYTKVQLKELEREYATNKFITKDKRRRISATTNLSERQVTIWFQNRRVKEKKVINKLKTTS

[14] = inhibitors of hydroxyurea-induced Chk1 phosphorylation, primary screen, imaging, HeLa, phospho-Chk1 antibody, percent positive cells (AID 1186); settings: hydroxyurea-induced phospho-Chk1 immunofluorescence imaging, higher = more signal
[15] = inhibitors of hydroxyurea-induced Chk1 phosphorylation, primary screen, imaging, HeLa, phospho-Chk1 nuclear intensity (AID 1187); settings: hydroxyurea-induced phospho-Chk1 immunofluorescence imaging, higher = more signal

Row | Structure (SMILES) | z-score [1] | z-score [2] | z-score [3] | composite z-score [4] | z-score [5] | z-score [6] | z-score [7] | z-score [8] | z-score [9] | composite z-score [10] | composite z-score [11] | composite z-score (XIP peptide (Xip251-270)) | z-score [12] | z-score [13] | z-score [14] | z-score [15]
1 | COCCOC(=O)N1C(=O)[C@@]2(c3cc(C#CCCO)ccc31)[C@H](C(=O)N1CCc3cc(OC)c(OC)cc3C1)[C@H]1C(=O)O[C@H](c3ccccc3)[C@H](c3ccccc3)N1[C@@H]2c1ccccc1OCCO | 0.713 | 1.68 (inactive) | 0.208 (inactive) | 0.0306 (inactive) | 1.38 (inactive) | 2.69 (inactive) | 0.497 (inactive) | 0.74 (inactive) | 1.01 | -0.0945 | 0.21 (inactive) | 0.805 | -2.18 | 0.554 (inactive) | 0.0905 (inactive) | 0.534 (inactive)
2 | O=C1O[C@@H](c2ccccc2)[C@@H](c2ccccc2)N2[C@@H](c3ccc(O)cc3)[C@]3(C(=O)Nc4ccc(C#CC5=CCCCC5)cc43)[C@@H](C(=O)N3CCCCCCC3)[C@H]12 | -0.109 | -1.2 (inactive) | 0.158 (inactive) | -1.81 (inactive) | 1.22 (inactive) | -0.976 (inactive) | 0.326 (inactive) | -0.199 (inactive) | 0.177 | 0.691 | 1.52 (inactive) | 0.816 | -1.99 | 4.91 (inactive) | -0.434 (inactive) | -0.686 (inactive)
3 | CO[C@H]1O[C@H](CO)[C@@H](OC(=O)Nc2ccccc2)[C@@H]2OC(=O)[C@H](Cc3ccccc3)C/C=C/C[C@@H](Cc3ccccc3)C(=O)O[C@@H]12 | -1.41 | 0.411 (inactive) | -3.52 (inactive) | -1.69 (inactive) | 0.385 (inactive) | 0.887 (inactive) | 1.04 (inactive) | 1.99 (inactive) | -2.26 | 0.288 | 1.5 (inactive) | 0.539 | -1.42 | -2.64 (inactive) | -0.62 (inactive) | -0.628 (inactive)
4 | C=C(CCCC)C(=O)CC[C@H](OC(C)=O)c1ccccc1OCCO | -1.32 | -2.49 (inactive) | -2.2 (inactive) | -0.573 (inactive) | -1.24 (inactive) | 0.0549 (inactive) | -1.17 (inactive) | -1.1 (inactive) | -2.13 | -0.0696 | 0.551 (inactive) | 0.439 | -2.52 | -5.49 (inactive) | -0.384 (inactive) | 0.126 (inactive)
5 | COCCCNC(=O)[C@@H]1c2ccccc2C(=O)N(C2CCCCC2)[C@H]1c1ccc(CO)cc1 | 0.559 | -0.32 (inactive) | 0.614 (inactive) | -0.271 (inactive) | 0.745 (inactive) | -0.611 (inactive) | 0.0359 (inactive) | -0.122 (inactive) | 0.505 | -0.0773 | -0.209 (inactive) | 0.339 | -1.76 | -0.837 (inactive) | 0.226 (inactive) | -0.182 (inactive)
6 | COc1cccc(C[C@H]2C[C@@H](CO[Si](C(C)C)(C(C)C)C(C)C)N3C(=O)[C@@]4(C(C)=O)O[C@@]23[C@@H]2C(=O)N(C)C(=O)[C@@H]24)c1 | 0.65 | 0.294 (inactive) | -0.494 (inactive) | 0.0539 (inactive) | 0.82 (inactive) | 0.993 (inactive) | -0.493 (inactive) | -0.638 (inactive) | -0.334 | 0.0082 | 0.234 (inactive) | 0.61 | -1.75 | -3.39 (inactive) | -0.365 (inactive) | -0.482 (inactive)
7 | COc1ccc(CCNC(=O)[C@@]2(Sc3ccc(C)cc3)CC(=O)N(Cc3cc(C(F)(F)F)cc(C(F)(F)F)c3)[C@@H]2c2ccc(CO)cc2)cc1 | -0.392 | -1.01 (inactive) | -0.378 (inactive) | -0.61 (inactive) | 0.112 (inactive) | -0.83 (inactive) | 0.0664 (inactive) | -0.331 (inactive) | -0.395 | 0.536 | -0.461 (inactive) | 0.705 | 0.264 | -2.57 (inactive) | 0.132 (inactive) | 0.282 (inactive)
8 | CC(=O)NCCCC[C@@H]1NC(=O)[C@H]2C[C@@H](C(=O)NCCCCCC[N+](C)(C)C)[C@@H](c3ccc(O)cc3)N2C1=O | 0.387 | -0.0177 (inactive) | 0.319 (inactive) | -1.03 (inactive) | 0.519 (inactive) | -0.533 (inactive) | -0.04 (inactive) | -0.63 (inactive) | -0.0771 | -0.0062 | 0.265 (inactive) | 0.883 | -0.0467 | -2.81 (inactive) | -0.207 (inactive) | 0.0348 (inactive)
9 | C=CC[C@]1(C(=O)N(C)C)COC(c2ccc(OCCCO)cc2)=N1 | 0.0446 | -2.54 (inactive) | 0.41 (inactive) | -0.261 (inactive) | 1.21 (inactive) | 0.919 (inactive) | 0.386 (inactive) | -2.8 (inactive) | 0.764 | 0.202 | 0.113 (inactive) | 0.907 | -1.7 | -2.35 (inactive) | -0.491 (inactive) | -0.146 (inactive)
10 | C=CCNC(=O)[C@@H]1[C@H]2C(=O)O[C@H](c3ccccc3)[C@H](c3ccccc3)N2[C@H](c2ccc(O)cc2)[C@@]12C(=O)Nc1ccc(C#CC3(O)CCCCCC3)cc12 | -0.285 | 0.0504 (inactive) | -0.205 (inactive) | 0.0708 (inactive) | 0.498 (inactive) | 0.117 (inactive) | 0.6 (inactive) | 0.0092 (inactive) | -1.57 | -0.154 | 0.237 (inactive) | -0.251 | 0.516 | -3.49 (inactive) | -0.326 (inactive) | -0.0283 (inactive)
